# PubChem BioAssay (NCI)
# Compounds without any hit were thinned out: in the full panel of roughly 83,000, 20% have a hit.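 Step 1: grow cells in 96-well plates. Step 2: add test compound at a single concentration. Step 3: incubate 48 h. Step 4: record percent growth.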 Unmarked numbers belong to inactive results. Active and inactive are the calls of the source. Rule for the calls: active = growth percent below 10; inactive = the rest.
# Key:
# Experiment in all cases: NCI-60 one-dose screen, 48 h (100 = growth as untreated, 0 = no growth, -100 = all killed)
# Details in all cases: 10 µM unless noted
# [1] = tested on: T-47D breast
# [2] = tested on: BT-549 breast
# [3] = tested on: MDA-MB-435 melanoma
# [4] = tested on: SW-620 colon
# [5] = tested on: MCF7 breast
# [6] = tested on: HCT-116 colon
# [7] = tested on: HCC-2998 colon
# [8] = tested on: KM12 colon
SMILES,growth [1],growth [2],growth [3],growth [4],growth [5],growth [6],growth [7],growth [8]
N#Cc1cccc(NC(=O)c2cc(-c3ccc(F)cc3F)ccc2O)c1,7.54% (active),-0.215% (active),2.73% (active),13.4%,2.47% (active),5.45% (active),22.7%,2.94% (active)
Nc1cc(F)ccc1NC(=O)c1ccc(NC(=O)C/C=C/c2cccnc2)cc1,22.7%,26.1%,28%,17.6%,33%,9.59% (active),52.8%,41.5%
CNC(=O)c1cc(N2CCc3cc(NC(=O)Nc4ccc(Cl)c(C(F)(F)F)c4)ccc32)ccn1,49.2%,72.3%,53.3%,88.2%,29.8%,39.4%,53.7%,17%
FC(F)(F)c1cc(Nc2cccc(Oc3ccc(NC4=NCCN4)nc3)c2)ccc1Cl,23.4%,44.7%,-40% (active),-75.8% (active),-42.5% (active),-48.5% (active),-58% (active),-60.4% (active)
N#Cc1cnc2ccc(-c3cnc4[nH]ncc4c3)cc2c1N1CCc2cc(F)c(Cl)cc21,-2.57% (active),20.1%,-10.2% (active),17.9%,-2.16% (active),8.48% (active),-11.8% (active),14%
CN(C)C(=O)c1cc(-c2ccc3ncnc(NCc4ccccc4)c3c2)cnc1N,62%,111%,99.2%,102%,77.5%,101%,102%,101%
COC(=O)c1ccc(NC2=C/C(=N/S(=O)(=O)c3ccc(C(=O)O)cc3)c3ccccc3C2=O)cc1,4.9% (active),84.2%,-93.1% (active),-30% (active),-58.2% (active),5.32% (active),105%,51.1%
Cc1ccc2sc3c(c2c1)OC(N)=C(C#N)C3c1cccc(F)c1 (configuration not stated),35.5%,-6.44% (active),-28.6% (active),15.2%,15.2%,-24.6% (active),6.17% (active),2.9% (active)
COc1cc(Cn2cc3c(c2)-c2onc(CN4CCCC4)c2CC3)cc(OC)c1OC,76.1%,93.2%,96.4%,104%,80.6%,95.9%,106%,90.3%
CN1CCN(c2nc(-c3csc(-c4ccccc4)n3)cc3ccccc23)CC1,-23.3% (active),96.2%,7.31% (active),-19.1% (active),9.31% (active),2.27% (active),-84.7% (active),18.7%
COc1ccc(/C=N/NC2=NC3C(S2)N(C)C(=O)N3C)cc1 (configuration not stated),26.7%,66%,-56.4% (active),16.1%,15.4%,33.5%,67%,20.8%
CCCCCc1ccc(S(=O)(=O)Nc2cc(-c3csc(NC(=O)CN4CCN(CCO)CC4)n3)ccc2OC)cc1,26.8%,88.7%,-48.6% (active),1.64% (active),6.28% (active),-13.2% (active),-23.4% (active),61.2%
NS(=O)(=O)c1ccc(Nc2nc(SCC(=O)c3ccc(Cl)cc3)nc3c2CCCC3)cc1,13.5%,67.3%,54.4%,40.5%,25.4%,36.8%,21.6%,19.6%
CCNC(=O)Oc1ccc(/C(=C(/C)c2ccccc2)c2ccc(OCCN3CCCCCC3)cc2)cc1,2.6% (active),-3.35% (active),-35.5% (active),-42.9% (active),7% (active),-78% (active),25.3%,5.22% (active)
CS(=O)(=O)Nc1cc(-c2ccc3ncc(C#N)c(NCc4ccccc4O)c3c2)cnc1Cl,13%,-10% (active),5.99% (active),9.16% (active),1.5% (active),2.58% (active),-1.75% (active),10%
ClC(Cl)c1nc(-c2ccco2)n2nc(-c3ccccc3)cc2n1,32.8%,87.7%,24.9%,8.35% (active),1.38% (active),2.94% (active),-53.5% (active),-27.4% (active)
CCCC(=O)NC(c1cccnc1)c1cc(C(C)(C)C)c2cccnc2c1O (configuration not stated),24.1%,24.8%,30.2%,34.2%,10.9%,21.7%,51.4%,18.8%
COc1ccc([C@@H]2[C@@H](O)C(=O)N2c2cc(OC)c(OC)c(OC)c2)cc1F,68%,-18.5% (active),-12% (active),22.5%,9.59% (active),2.32% (active),5.15% (active),6.09% (active)
O=c1[nH]c2ccccc2cc1CSc1ccccc1Nc1nccc(-c2ccc(Cl)cc2)n1,93.3%,119%,99.9%,101%,81.1%,100%,114%,100%
COc1ccccc1NC1=C(Cl)C(=O)c2nc(C)ccc2C1=O,-44.7% (active),83.5%,-86% (active),-63.1% (active),-60.4% (active),-80.6% (active),58.9%,69.4%
Nc1nc(N)c2c(n1)NC(c1ccc(C(F)(F)F)cc1)CC(c1ccc(Nc3nc(NCCO)nc(N4CCOCC4)n3)cc1)=N2 (configuration not stated),62.7%,76.3%,65.9%,56.7%,33.7%,35.8%,86.4%,51.2%
Cc1ccc(-n2c(/C=C3\C(=O)Nc4ccccc43)ccc2CO)cc1,77.4%,66.6%,-10.3% (active),43.3%,34.5%,52.8%,95.7%,18.8%
COc1ccc2c(c1)c(-c1cc(N)n3nc(-c4cn(C)c5ccc(OC)cc45)cc3n1)cn2C,96.2%,117%,112%,-20.6% (active),32.5%,-4.19% (active),114%,96.9%
Nc1cc(-c2c[nH]c3ccc(Br)cc23)nc2cc(-c3c[nH]c4ccc(Br)cc34)nn12,39.3%,76.4%,-20.3% (active),5.89% (active),8.21% (active),-72% (active),-3.56% (active),-23.2% (active)
CCO/C=N/C1=C(C#N)C(c2ccc(Cl)cc2)c2sc3c(CC)cccc3c2O1 (configuration not stated),26.9%,59.6%,-43.2% (active),32.3%,16.2%,23.1%,23.6%,15.3%
COc1ccc(/C=C/C(=O)c2cccc(NC(=O)CSc3nc4ccccc4c(=O)n3-c3ccccc3)c2)cc1OC,88.2%,115%,101%,94.1%,69.2%,86.2%,111%,95.9%
Nc1ncc(-c2ccc(NS(=O)(=O)c3ccc(Cl)c(Cl)c3)cc2)[nH]1,76.7%,69.9%,96.4%,91.3%,75%,99.3%,91.2%,89.6%
N/C(=N\C(N)=N\c1nc2ccccc2s1)c1ccc(C(F)(F)F)cc1,69%,101%,93%,106%,77.9%,56.4%,94%,61.6%
COc1cc(C2N=C(NNc3ccccc3)NC(C)=C2C(C)=O)ccc1O (configuration not stated),83.9%,123%,92.5%,82.1%,88.7%,95.1%,98.9%,95.6%
